Source: PubChem (National Center for Advancing Translational Sciences (NCATS))
Rows were chosen to be rich in hits. Some 12% of all compounds tested hit in one or more screens of this group.
HP1b chromo inh – blocks HP1-beta chromodomain binding to methylated histone tails; Potency, µM (doses to about 114 µM), actives largely listed as inhibitors; AlphaScreen HP1-beta / biotin-H3K9me3 peptide binding; P83916; AID 540317; 390,000 compounds, 0.56% hits; note: nearly all actives have a fitted effect of over 70% in size
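AlphaScreen: HP1-beta (50 nM) preformed 30 min with biotin-H3(1-18)K9me3 peptide (50 nM) in PBS pH 7.4, 0.01% Tween-20. Compound added for 30 min at RT, then streptavidin donor/nickel chelate acceptor beads (10 ug/mL) for 30 min.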
G9a block – blocks human histone lysine methyltransferase G9a; Q96KQ7; G9a H3K9 monomethylation, AlphaScreen, 2 h; Potency, µM (doses to about 102 µM), hits mostly inhibitors; 350,000 compounds, 8.8% hits; note: nearly all actives have a fitted effect of over 75% in size
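Signal arises when biotinylated H3K9 peptide, once monomethylated, bridges streptavidin donor and antibody-captured acceptor beads. Enzyme at 20 nM was preincubated 15 min with test compounds; peptide 500 nM and SAM 20 uM then reacted for 2 h.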
BAZ2B block – inhibitors of human BAZ2B bromodomain | Q9UIF8 | AlphaScreen BAZ2B-H3K14Ac peptide displacement | Potency, µM (doses to about 114 µM), most hits filed as inhibitors | 360,000 compounds, 4.4% hits; note: nearly all actives have a fitted effect of over 60% in size
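AlphaScreen displacement of biotin-H3(5-23)K14Ac peptide (50 nM final) from BAZ2B (50 nM final) in PBS pH 7.4, 0.01% Tween-20; complex preformed 30 min RT, then compounds (top 110 uM) 30 min RT, beads 20 min dark.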
PLK1 PBD block – PLK1 (human) polo-box domain binding inhibition; 360,000 compounds, 2.8% hits; Potency, µM, most hits filed as inhibitors; AID 720504; Plk1 PBD binding of FITC phosphopeptide, fluorescence polarization; note: series mostly up to about 57 µM; nearly all actives have a fitted effect of over 65% in size
Target sequence (P53350 whole entry, looked up, the tested form may be a part): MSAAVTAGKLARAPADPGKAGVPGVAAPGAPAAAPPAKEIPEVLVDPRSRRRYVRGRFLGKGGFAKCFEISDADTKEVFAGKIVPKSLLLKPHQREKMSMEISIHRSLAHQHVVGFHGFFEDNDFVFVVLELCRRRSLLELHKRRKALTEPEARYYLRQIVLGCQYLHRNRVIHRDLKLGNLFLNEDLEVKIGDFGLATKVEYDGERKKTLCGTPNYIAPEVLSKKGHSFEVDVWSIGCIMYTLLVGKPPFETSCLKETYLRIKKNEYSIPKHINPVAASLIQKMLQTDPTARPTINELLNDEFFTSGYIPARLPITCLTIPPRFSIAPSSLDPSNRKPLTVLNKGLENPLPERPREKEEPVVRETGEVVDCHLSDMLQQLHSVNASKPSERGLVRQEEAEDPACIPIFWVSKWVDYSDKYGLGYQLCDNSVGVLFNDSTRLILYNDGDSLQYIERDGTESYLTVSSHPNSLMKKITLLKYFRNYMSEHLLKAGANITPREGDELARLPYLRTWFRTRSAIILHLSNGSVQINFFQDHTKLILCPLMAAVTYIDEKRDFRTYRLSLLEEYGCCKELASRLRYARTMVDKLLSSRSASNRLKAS
JMJD2A Tudor inh – JMJD2A Tudor domain (human) inhibition; O75164; AlphaScreen JMJD2A-Tudor / H3K4me3 peptide binding; Potency, µM (highest dose often 114 µM), hits mostly inhibitors; 390,000 compounds, 4.4% hits; AID 504339; note: nearly all actives have a fitted effect of over 50% in size
PI5P4K alpha inh – blocks human PI5P4K alpha kinase activity | P48426 | PI5P4Kalpha enzyme, ADP-Glo luminescence, 60 min; hits give low values | max response, % | 330,000 compounds, 1.2% hits; active = max response of -50% or lower; inconclusive = between -30% and -50%; inactive = -30% or higher; note: value at the top dose of about 77 µM
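ADP-Glo luminescence end-point after a 60 min room-temperature kinase reaction. PI5P4Kalpha and substrate in HEPES pH 7.4 buffer with EGTA, 0.1% CHAPS and 5% DMSO; ATP at 5 microM final.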
A number is an active result; - = inactive; ? = inconclusive; . = no result given; [ ] = remark or other dose. Unless noted, calls come from the whole dose curve; as a rule, active = well fitted curve in the direction sought with a large enough effect; inconclusive = small, poorly fitted or top-dose-only effect, or another doubt; inactive = no such curve, though single readings can be large; an effect the other way counts as inactive or inconclusive.

SMILES	HP1b chromo inh	G9a block	BAZ2B block	PLK1 PBD block	JMJD2A Tudor inh	PI5P4K alpha inh
O=C1C(Cl)=C(N2CCC(C(=O)O)CC2)C(=O)c2ccccc21	-	50.1µM	?	?	-	?
CC(NC(=O)Cn1cc([N+](=O)[O-])cn1)c1ccc(C(C)(C)C)cc1 (stereo not drawn)	-	.	.	-	-	-
Cc1ccc(S(=O)(=O)/N=C2\C=C(Nc3cccc(C(=O)O)c3)C(=O)c3ccccc32)c(C)c1	?	2.8µM	8.9µM	27µM	28µM	-
Cc1ccc(-c2nc(CS(=O)CC(=O)N3CCN(c4cccc(Cl)c4)CC3)c(C)o2)cc1 (stereo not drawn)	-	?	25.1µM	.	?	.
COc1cccc(C(=O)OCC(=O)Nc2ccc(N3CCOCC3)cc2)c1	-	-	-	-	-	-
Cc1ccc(S(=O)(=O)Cc2sc3ccccc3[n+]2C)cc1	-	44.7µM	50.1µM	-	22.4µM	.
CCN(Cc1ccccc1)C(=O)CCc1c(C)nc2c(c(C)nn2-c2ccc(C)c(C)c2)c1C	-	-	-	.	-	.
O=C(NC(=S)Nc1ccc(NC(=O)c2cccs2)cc1)c1cc2ccccc2o1	-	-	-	-	-	-
O=C(O)c1cc(N/N=C/c2ccc3c(c2)OCCO3)ccc1Cl	-	?	-	-	-	?
O=c1[nH]c(NC2CCCCC2)nnc1Cc1ccccc1	-	?	-	-	50µM	-
CC(C)(C)c1cc(CN2CCN(CCO)CC2)cc(C(C)(C)C)c1O	-	?	?	21.2µM	-	.
Cc1ccc(NC(=O)CN2C(=O)CCc3cc(S(=O)(=O)N4CCOCC4)ccc32)cc1N(C)C	-	-	?	.	?	.
O=[N+]([O-])c1cc(Cl)cc(/C=N/n2cnnc2)c1O	-	-	.	-	-	-
CCOC(=O)c1c(NC(=O)c2cc(CC)on2)sc(C)c1C	?	7.1µM	-	.	-	.
Cc1ccc(NC(=O)CSc2n[nH]c(C)c2[N+](=O)[O-])cc1	-	-	-	-	-	-
O=C(Nc1nc2ccc(F)cc2s1)C1=COCCO1	-	50.1µM	-	-	-	-
Cc1ccc2cc(C(c3nnnn3C(C)(C)C)N3CCCC3)c(=O)[nH]c2c1C (stereo not drawn)	.	32µM	-	.	.	.
COc1ccc(-c2n[nH]c(=S)n2Cc2ccccc2)cc1	-	.	-	-	25.1µM	-
CCN(CC)CCCNc1nc2ccccc2c2[nH]c3ccc(OC)cc3c12	-	.	.	-	-	-
CCCN(CC(=O)Nc1ccccc1OC)C(=O)c1nc2nc(C)ccn2n1	-	.	.	-	-	-
CCC1(c2ccc(OC)cc2)NC(=O)N(CC(=O)NC2CCCCC2C)C1=O (stereo not drawn)	-	-[2.33 µM]	-	-	-	-
Cc1ccccc1OCC(=O)OC(C)CN1CCN(C)CC1 (stereo not drawn)	-	50µM	?	-	?	.
O=C(NCc1cccs1)c1cnc(Cl)c(Cl)c1	-	-	-	-	-	-
O=C(NC(=S)N1CCc2ccccc21)c1ccccc1	-	45µM	?	-	?	-
CCN(CC)C(=O)CSc1nc2c(sc(=S)n2-c2ccccc2)c(=O)n1-c1ccccc1OC	-	-	-	-	-	-
SMILES	HP1b chromo inh	G9a block	BAZ2B block	PLK1 PBD block	JMJD2A Tudor inh	PI5P4K alpha inh
Cc1ccc(C(=O)N/C(=C\c2ccc(-c3ccccc3[N+](=O)[O-])o2)C(=O)NCCN(C)C)cc1	?	.	-	-	56µM	-
Cn1c(SCC(=O)c2ccccc2)nnc1-c1cccnc1	-	-	-	-	-	.
Cc1oc(-c2ccccc2Cl)nc1CS(=O)CC(=O)N1CCN(c2cccc(C(F)(F)F)c2)CC1 (stereo not drawn)	-	-	-	.	?	.
COc1ccccc1NC(=O)CSc1nnnn1-c1ccccc1OC	-	71µM	-	-	-	-
Cc1ccc(S(=O)(=O)Nc2nc(C)c(C)s2)cc1	-	22µM	-	-	-	-
O=C(Nc1cccc(Cl)c1)N1CC2CCCN2c2ccccc21 (stereo not drawn)	?	2.2µM	18µM	.	14µM	.
Cc1cc(C(=O)CSc2nc3ccccc3[nH]2)c(C)n1C	?	?	?	-	56µM	-
O=C(O)CCCNc1cc(N2CCN(C3CCCCC3)CC2)c2noc3c2c1C(=O)c1ccccc1-3	22.4µM	15.8µM	31.6µM	.	35.5µM	.
Nc1nnnn1/N=C/c1cc(Br)ccc1O	-	.	.	-	28µM	-
CCCOc1ccc(CNC(=O)CCCN2C(=O)CSc3c2c(C)nn3-c2ccccc2)cc1	?	-	-	.	?	.
c1ccc(Nc2nc(-c3ccccn3)cs2)cc1	-	-	39.8µM	-	?	-
C#CCOCCOCCOCCNc1nc(N2CCN(C(=O)CCCCCCCCCCNC(=O)[C@H](CO)n3cc(CCCSC)nn3)CC2)nc(N2CCN(C(=O)CCCCCCCCCCNC(=O)[C@H](CCCN=C(N)N)n3cc(C[C@@H](C)CC)nn3)CC2)n1	-	-[2.33 µM]	?	-	79µM	-79
CSc1ccccc1NC(=O)Nc1cccc2ccccc12	-	79µM	-	-	-	-
O=C(OCc1cn([C@H]2CN(CC3CCCCC3)[C@@H](c3ccc(Cl)cc3)C[C@@H]2O)nn1)c1ccccc1	.	.	.	-	.	-
COc1ccc(C=CC(=O)c2ccc(OCc3ccccc3)c(OC)c2)cc1OC	.	.	.	-	.	-
Cc1ccccc1Nc1nnc(SCC(=O)N(C)C2CCS(=O)(=O)C2)s1 (stereo not drawn)	-	31.6µM	-	-	-	-
CN1C/C(=C/c2ccncc2)C(=O)/C(=C/c2ccncc2)C1	-	50µM	-	-	-	-
Cc1c(OCC(=O)NCCCN2CCOCC2)ccc2c1oc(=O)c1ccccc12	-	-	-	-	-	-
Oc1ccc(/C=N/Nc2ncnc3nc[nH]c23)cc1	-	.	-	-	-	-66
O=C(Nc1ccc(F)cc1F)NC1CCCCCCC1	-	-	-	-	-	-
Cn1c(CNS(=O)(=O)c2ccc(F)cc2)n[nH]c1=S	-	?	-	-	11µM	-
Oc1ccc(C=NC2CCCCC2)cc1	-	-	-	-	-	-
O=C(NCCCNCCCNC(=O)c1ccc(/C=N/O)nc1)c1ccc(/C=N/O)nc1	-	.	1.4µM	-	5.6µM	-
C=CCn1c(SCc2cccc(C#N)c2)nnc1-c1ccccc1O	-	-	-	27µM	?	-
Cc1c(C(=O)NCCc2ccccc2)cccc1-n1cnc2cccnc21	-	-	-	.	-	.
COc1ccc(-c2cc(C(=O)NCc3ccc(F)cc3)c3c(-c4ccc(F)cc4)[nH]nc3n2)cc1OC	-	-	-	.	-	.
CC(OC(=O)c1ccc2c(c1)OCO2)C(=O)NC1CCCCC1 (stereo not drawn)	.	.	.	-	.	-
Cc1ccc(NC(=O)Nc2nnc(SCC(=O)N3CCC(C)CC3)s2)cc1	-	-	-	.	-	.
